Test results reported in the supplement of paper PMC6522484.
± gives the standard deviation of the averaged measurements.

Legend:
DLD1 [1] = assay: cell viability (CellTiter-Glo) relative to plate median (fraction of plate median); higher = more viable cells; settings: 5 µM; treatment time 24 h; reporter: 7TFP
Procedure, shortened: (§1)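 Normalisation used webcellHTS2 in additive mode without log transformation, scaling each well's luminescence to the plate median. The luminescence was firefly luciferase or CellTiterGlo, read on a Tecan F500 from parallel plates of colorectal cancer cells stably transduced with lentiviral TCF/Wnt firefly luciferase reporters. Those cells had been given library compounds at a final 5 µM for 24 h, and two independent replicates were averaged.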

HCT116 = assay: as above; settings: 5 µM; treatment time 24 h; reporter: TCF4/Wnt
Procedure, shortened: as §1

SW480 [2] = assay: as above; settings: 5 µM; treatment time 24 h; reporter: 7TFP
Procedure, shortened: as §1

DLD1 [3] = assay: TCF/Wnt firefly luciferase reporter signal relative to plate median (fraction of plate median); higher = higher Wnt reporter signal; settings: 5 µM; treatment time 24 h; reporter: 7TFP
Procedure, shortened: as §1

SW480 [4] = assay: as above; settings: 5 µM; treatment time 24 h; reporter: 7TFP
Procedure, shortened: as §1

| SMILES | cell viability (DLD1 [1]) | cell viability (HCT116) | cell viability (SW480 [2]) | TCF/Wnt firefly luciferase reporter signal (DLD1 [3]) | TCF/Wnt firefly luciferase reporter signal (SW480 [4]) |
| --- | --- | --- | --- | --- | --- |
| CC(C)N(CCC(C(N)=O)(c1ccccc1)c1ccccn1)C(C)C (stereo not given) | 0.914 ± 0.077 | 0.964 ± 0.029 | 0.981 ± 0.011 | 1.16 ± 0.071 | 1.13 ± 0.014 |
| CC(=O)[O][Hg][c]1ccccc1 | 0.0442 ± 0.012 | 0.0479 ± 0.031 | 0.0258 ± 0.0048 | 0.0227 ± 0.0033 | 0.0222 ± 0.0026 |
| COc1cc2c3cc1Oc1c(OC)c(OC)cc4c1[C@@H](Cc1cccc(c1)Oc1ccc(c(O)c1)C[C@@H]3N(C)CC2)N(C)CC4 | 1.03 ± 0.045 | 1 ± 0.028 | 1.12 ± 0.05 | 0.9605 ± 0.00071 | 1.12 ± 0.064 |
| Nc1ccccc1C(=O)O [Anthranilic acid] | 0.906 ± 0.16 | 1 ± 0.037 | 0.98 ± 0.015 | 0.89 ± 0.044 | 1.04 ± 0.057 |
| CCNc1nc(Cl)nc(NCC)n1 | 0.955 ± 0.028 | 1.065 ± 0.0071 | 1.02 ± 0.03 | 0.9375 ± 0.005 | 0.886 ± 0.034 |
| CC(=O)O[C@@H]1C[C@H]2C(C)(C)C(=O)C=C[C@]2(C)[C@H]2CC[C@]3(C)C(=CC(=O)O[C@H]3c3ccoc3)[C@@]21C | 0.99 ± 0.086 | 0.997 ± 0.075 | 0.963 ± 0.016 | 1.03 ± 0.1 | 0.975 ± 0.05 |
| C[C@H]1O[C@@H](O[C@H]2[C@@H](O)C[C@H](O[C@H]3[C@@H](O)C[C@H](O[C@H]4CC[C@@]5(C)[C@H](CC[C@@H]6[C@@H]5CC[C@]5(C)[C@@H](C7=CC(=O)OC7)[C@@H](O)C[C@]65O)C4)O[C@@H]3C)O[C@@H]2C)C[C@H](O)[C@@H]1O | 0.632 ± 0.13 | 0.649 ± 0.21 | 0.765 ± 0.11 | 0.611 ± 0.61 | 0.685 ± 0.25 |
| CC1(C)C2C[C@@H](O)[C@]3(C)C(CC[C@@]4(C)[C@H](c5ccoc5)OC(=O)[C@H]5O[C@]543)[C@@]2(C)[C@@H](O)C[C@H]1O (stereo not given in full) | 1.02 ± 0.071 | 0.963 ± 0.081 | 0.989 ± 0.0057 | 1.07 ± 0.18 | 0.936 ± 0.055 |
| Cc1c(O)c(O)cc2c1CC=C1[C@@]2(C)CC[C@@]2(C)[C@@H]3C[C@](C)(C(=O)O)CC[C@]3(C)CC[C@]12C | 0.88 ± 0.082 | 0.981 ± 0.069 | 1.03 ± 0.045 | 0.863 ± 0.073 | 0.846 ± 0.079 |
| CC([C@H](O)c1ccccc1)N(C)C (stereo not given in full) | 0.991 ± 0.0014 | 1.015 ± 0.0071 | 0.966 ± 0.091 | 0.915 ± 0.09 | 0.975 ± 0.05 |
| CC[C@@]1(O)C[C@H](O[C@H]2C[C@H](N(C)C)[C@H](O)[C@H](C)O2)c2c(cc3c(c2O)C(=O)c2c(O)cccc2C3=O)[C@H]1C(=O)OC | 1.07 ± 0.17 | 0.9035 ± 0.0064 | 1.2 ± 0.12 | 1.4 ± 0.05 | 0.842 ± 0.028 |
| C[C@@H](CO)NC(=O)[C@@H]1C=C2c3cccc4[nH]cc(c34)C[C@H]2N(C)C1 | 0.983 ± 0.067 | 1.01 ± 0.061 | 0.939 ± 0.052 | 1.09 ± 0.099 | 0.98 ± 0.026 |
| CC(C)[N+](C)(CCC(C(N)=O)(c1ccccc1)c1ccccc1)C(C)C | 1.045 ± 0.0071 | 1.055 ± 0.0071 | 0.996 ± 0.0057 | 1.02 ± 0.12 | 1.03 ± 0.042 |
| Oc1ccc(Cl)cc1 | 1.06 ± 0.064 | 0.892 ± 0.025 | 0.961 ± 0.04 | 1.03 ± 0.042 | 1.115 ± 0.0071 |
| Cc1ccc(/N=C/N(C)/C=N/c2ccc(C)cc2C)c(C)c1 | 1.01 ± 0.021 | 0.988 ± 0.074 | 0.975 ± 0.036 | 1.1 ± 0.057 | 0.927 ± 0.12 |
| CC(C)=CCC[C@]1(C)C=Cc2c(O)c3c(c(CC=C(C)C)c2O1)O[C@]12C(=C[C@@H]4C[C@H]1C(C)(C)O[C@@]2(C/C=C(/C)C(N)=O)C4=O)C3=O | 0.976 ± 0.049 | 0.9335 ± 0.00071 | 1.03 ± 0.021 | 0.947 ± 0.011 | 0.895 ± 0.1 |
| O=[N+]([O-])c1ccc(O)c([N+](=O)[O-])c1 | 0.981 ± 0.042 | 0.953 ± 0.034 | 0.905 ± 0.098 | 0.966 ± 0.13 | 1.03 ± 0.035 |

| SMILES | cell viability (DLD1 [1]) | cell viability (HCT116) | cell viability (SW480 [2]) | TCF/Wnt firefly luciferase reporter signal (DLD1 [3]) | TCF/Wnt firefly luciferase reporter signal (SW480 [4]) |
| --- | --- | --- | --- | --- | --- |
| O=c1[nH]c2ccccc2n1C1CCN(CCCC(c2ccc(F)cc2)c2ccc(F)cc2)CC1 | 0.95 ± 0.013 | 0.922 ± 0.065 | 1.01 ± 0.019 | 1.02 ± 0.014 | 0.88 ± 0.12 |
| Cc1nccc2c1[nH]c1cc(O)ccc12 | 0.984 ± 0.0099 | 0.978 ± 0.06 | 1.01 ± 0.018 | 1.01 ± 0.03 | 0.978 ± 0.046 |
| COc1cccc(C=O)c1OC | 1.01 ± 0.022 | 1.1 ± 0.15 | 1 ± 0.043 | 1.03 ± 0.073 | 0.914 ± 0.088 |
| O=[N+]([O-])O[C@@H]1CO[C@H]2[C@@H]1OC[C@@H]2O | 0.98 ± 0.018 | 1.06 ± 0.028 | 1.02 ± 0.03 | 0.989 ± 0.28 | 0.915 ± 0.12 |
| O=c1ccc2c(O)c3ccoc3cc2o1 | 1.005 ± 0.0071 | 0.8825 ± 0.005 | 1.02 ± 0.028 | 0.926 ± 0.037 | 0.886 ± 0.034 |
| C=C(C)[C@@H]1CC[C@]2(C(=O)O[C@@H]3O[C@H](CO[C@@H]4O[C@H](CO)[C@@H](O[C@@H]5O[C@@H](C)[C@H](O)[C@@H](O)[C@H]5O)[C@H](O)[C@H]4O)[C@@H](O)[C@H](O)[C@H]3O)CC[C@]3(C)[C@H](C[C@H]4OC(=O)C[C@@H](O)[C@]5(C)[C@@H]4[C@@]3(C)CC[C@H]5C(=C)C)[C@@H]12 [Chiisanoside (5)] | 0.873 ± 0.16 | 0.958 ± 0.074 | 0.945 ± 0.059 | 0.817 ± 0.059 | 0.948 ± 0.12 |
| COc1cc2c(cc1OC)[C@@H]1C(=O)c3ccc4c(c3O[C@@H]1CO2)CC(C(C)C)O4 (stereo not given in full) | 0.963 ± 0.11 | 0.685 ± 0.14 | 0.9715 ± 0.0092 | 0.84 ± 0.0042 | 0.842 |
| COc1cc2c(cc1O)CCN[C@@H]2C | 0.997 ± 0.0014 | 1.06 ± 0.099 | 1.015 ± 0.0071 | 0.89 ± 0.16 | 0.966 ± 0.049 |
| C=C[C@H]1CN2CC[C@H]1C[C@@H]2[C@@H](O)c1ccnc2ccccc12 | 1.02 ± 0.055 | 0.963 ± 0.021 | 0.984 ± 0.023 | 1.03 ± 0.028 | 0.926 ± 0.014 |
| CCC(C)C(=O)O[C@@H]1C[C@@]2(C)[C@H](c3ccoc3)OC(=O)CC23OC2(C)O[C@]14[C@]1(C)[C@@H](CC(=O)OC)C5(C)CC1(O)[C@](O)(C5OC(=O)C1(C)OC1C)[C@@H](OC(C)=O)[C@]34O2 (stereo not given in full) | 0.972 ± 0.027 | 0.961 ± 0.11 | 1 ± 0.013 | 1.04 ± 0.014 | 0.928 ± 0.19 |
| CC(=O)O[C@H]1CC[C@@]2(C)[C@H](CC[C@@H]3[C@@H]2CC[C@]2(C)[C@@H](C4=CC(=O)OC4)[C@@H](OC(C)=O)C[C@]32O)C1 | 0.633 ± 0.0092 | 0.723 ± 0.06 | 0.82 ± 0.086 | 0.277 ± 0.1 | 0.592 ± 0.088 |
| Cc1cccc(C)c1NC1=NCCCS1 | 1.04 ± 0.073 | 1.01 ± 0.036 | 0.992 ± 0.012 | 1.07 ± 0.05 | 1.02 ± 0.083 |
| CN1CCCCC1c1ccc(-c2cccnc2)nc1 (stereo not given) | 0.963 ± 0.024 | 0.901 ± 0.12 | 1.01 ± 0.027 | 1.03 ± 0.021 | 0.983 ± 0.096 |
| COc1ccc(C(CN(C)C)C2(O)CCCCC2)cc1 (stereo not given) | 1.06 ± 0.014 | 0.972 ± 0.035 | 1.03 ± 0.044 | 0.924 ± 0.069 | 0.907 ± 0.029 |
| CNC(C)C(O)c1ccccc1 (stereo not given) | 1.08 ± 0.021 | 1.09 ± 0.014 | 1.07 ± 0.042 | 1.1 ± 0.078 | 0.905 ± 0.071 |
| c1ccc(/N=N/c2ccccc2)cc1 | 1.03 ± 0.021 | 0.981 ± 0.027 | 1.04 ± 0.028 | 1.04 ± 0.088 | 0.986 ± 0.091 |
| CC[C@@]1(O)C[C@H](O[C@H]2C[C@H](N(C)C)[C@H](O[C@H]3C[C@@H]4O[C@H]5CC(=O)[C@H](C)O[C@H]5O[C@@H]4[C@H](C)O3)[C@H](C)O2)c2c(cc3c(c2O)C(=O)c2c(O)ccc(O)c2C3=O)[C@H]1C(=O)OC [Cinerubin-B] | 1.04 ± 0.12 | 0.993 ± 0.067 | 1.01 ± 0.028 | 0.991 ± 0.15 | 1.07 ± 0.028 |
